We go through 15 molecules from PubChem BioAssay (Tox21).

Each structure is given as a SMILES string. Inconclusive results are not listed. The source made the active and inactive calls. Unless noted, calls follow the shape of the dose curve; as a rule, active = well fitted curve in the direction sought with a large enough effect in the repeat runs; inconclusive = weak or mixed curves; inactive = no such curve, though single readings can be large; an effect the other way counts as inactive or inconclusive.

Test [1] in a line: qHTS assay to identify small molecule antagonists of the estrogen related receptor (ERR) signaling pathway - cell viability counter screen (AID 1224818). Also: series mostly up to about 46 µM. The essentials:
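Here, ERR cells are plated at 2,000 cells per well, allowed 6 h to attach, and treated with compounds in DMSO for 17.5 h at 37 C. CellTiter-Fluor is then added and fluorescence read after 30 min.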
In general terms: qHTS replaces the single test concentration by a dilution series.

The nature of test [2]: qHTS assay to identify small molecule antagonists of the estrogen related receptor (ERR) signaling pathway (AID 1224819; also: nearly all actives have a fitted effect of over 50% in size; also: potency is read from the fitted curve at half-maximal effect). In outline:
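LOPAC library screened for antagonism as reduced One-Glo luminescence in ERR reporter cells (2,000/well). Compounds were added after 6 h pre-incubation and left 18 h at 37C; reading followed a 30 min room-temperature reagent step.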

Test [3] can be described thus: qHTS assay to identify small molecule agonists of the estrogen related receptor (ERR) signaling pathway (AID 1224820). The essentials:
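ERR reporter cells (NTP line) plated 2,000/well, incubated 6 h at 37 C/5% CO2, then pinned with compounds in DMSO and held 18 h at 37 C. One-Glo added; luminescence read after 30 min at room temperature.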

Test [4] relates to estrogen-related receptor alpha (ERRalpha) with PGC-1alpha coactivator, human. The experiment in a line: qHTS assay to identify small molecule antagonists of the estrogen related receptor signaling pathway with the pleiotropic PPARgamma coactivator (PGC) (AID 1224821; calls by dose curve; also: nearly all actives have a fitted effect of over 50% in size; also: potency is read from the fitted curve at half-maximal effect). In outline:
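Cells engineered for PGC/ERR signalling (line from NTP) were plated 6 h at 37 C/5% CO2, then exposed to DMSO-dissolved compound for 18 h at 37 C. Luciferase activity was read by One-Glo luminescence after 30 min at room temperature.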

A short description of test [5]: qHTS assay to identify small molecule antagonists of the estrogen related receptor signaling pathway with the pleiotropic PPARgamma coactivator (PGC) cell viability counter screen (AID 1224822; also: series mostly up to about 46 µM). The essentials: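 qHTS format, DMSO compound stocks pin-transferred onto PGC/ERR cells 6 h after plating; 17.5 h exposure at 37 C, then CellTiter-Fluor fluorescence.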

A short description of test [6]: qHTS assay to identify small molecule agonists of the estrogen related receptor signaling pathway with the pleiotropic PPARgamma coactivator (PGC) (AID 1224823). In outline:
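PGC/ERR reporter cells were seeded, rested 6 h at 37 C/5% CO2, then exposed to compounds in DMSO by pin transfer for 18 h at 37 C. Luciferase activity was read as luminescence after One-Glo reagent and 30 min at room temperature.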

For the molecule `O=C(O)Cc1ccc(O)c(O)c1`, the Potency entry in test [1], in test [2], in test [3], in test [4], in test [5] and in test [6] was “inactive” in each case.

With `NC(=O)c1cccc(N)c1`, the Potency entry in test [1], in test [2], in test [3], in test [4], in test [5] and in test [6] was “inactive” in each case.

On to `NC(N)=[N+]1CCc2ccccc2C1`, for which the Potency entry in test [1], in test [2], in test [3], in test [4], in test [5] and in test [6] was “inactive” throughout.

Consider `NC(=O)c1cc[n+](CC2=C(C(=O)O)N3C(=O)[C@@H](NC(=O)[C@@H](c4ccccc4)S(=O)(=O)[O-])[C@H]3SC2)cc1`, for which the Potency result in test [1], in test [2], in test [3], in test [4] and in test [5] was “inactive” in each case.

On to `CC(C)(C)c1onc(OCP(=O)(O)O)c1CC(N)C(=O)O` (stereo not drawn), for which the Potency result in test [1], in test [2], in test [3], in test [4], in test [5] and in test [6] was “inactive” throughout.

For `CCCCCCCCCCCCCCCCCCOC[C@H](COP(=O)([O-])OCC[N+](C)(C)C)OC`, the Potency entry in test [1], in test [2], in test [3], in test [4], in test [5] and in test [6] was “inactive” throughout.

In the case of `NC(N)=NC(N)=Nc1cccc(Cl)c1`, the Potency result in test [1], in test [2], in test [3], in test [4], in test [5] and in test [6] was “inactive” each time.

On to `CC(=O)SCC[N+](C)(C)C`, for which the Potency entry in test [1], in test [2], in test [3], in test [4], in test [5] and in test [6] was “inactive” in each case.

On to `CNCCNS(=O)(=O)c1cccc2cnccc12`, for which the Potency result in test [1], in test [3], in test [5] and in test [6] was “inactive” each time. Further, the Potency in test [2] was 21.1 µM (active); in test [4] it was 9.08 µM (active).

With `CC(C)(C)NCC(O)COc1cccc2[nH]c(=O)[nH]c12` (stereo not drawn), the Potency entry in test [1], in test [2], in test [3], in test [4], in test [5] and in test [6] was “inactive” in each case.

With `CC(O)C(O)[C@H]1CNc2nc(N)[nH]c(=O)c2N1` (stereo partly drawn), the Potency result in test [1], in test [2], in test [3], in test [4], in test [5] and in test [6] was “inactive” each time.

Take `CN[C@H](CC(C)C)C(=O)N[C@H]1C(=O)N[C@@H](CC(N)=O)C(=O)N[C@H]2C(=O)N[C@H]3C(=O)N[C@H](C(=O)N[C@H](C(=O)O)c4cc(O)cc(O)c4-c4cc3ccc4O)[C@H](O)c3ccc(c(Cl)c3)Oc3cc2cc(c3O[C@@H]2O[C@H](CO)[C@@H](O)[C@H](O)[C@H]2O[C@H]2C[C@](C)(N)[C@H](O)[C@H](C)O2)Oc2ccc(cc2Cl)[C@H]1O`: the Potency result in test [1], in test [2], in test [3], in test [4], in test [5] and in test [6] was “inactive” each time.

As to `O=c1cc(-c2ccccc2F)[nH]c2cc3c(cc12)OCO3`, the Potency entry in test [1], in test [2], in test [3], in test [4] and in test [5] was “inactive” throughout.

On to `NC(Cc1cccc(-c2ccccc2CP(=O)(O)O)c1)C(=O)O` (stereo not drawn), for which the Potency result in test [1], in test [2], in test [3], in test [4], in test [5] and in test [6] was “inactive” in each case.

As for `O=C(O)/C(=C/c1c(C(=O)O)[nH]c2cc(Cl)cc(Cl)c12)c1ccccc1`, the Potency entry in test [1], in test [2], in test [3], in test [4], in test [5] and in test [6] was “inactive” throughout.
